Source: PubChem (Sanford-Burnham Center for Chemical Genomics)
Hits are enriched below; roughly 3% of the tested compounds scored in any of these assays.
C8 TRAIL sens: caspase-8 TRAIL sensitization; hit rate 1% among 360,000; NB7+C8 cells + TRAIL, ATPlite viability luminescence; inhibition (viability loss, TRAIL sensitization), % at 10 µM;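 active means compounds causing at least 50% loss of cell viability in the single-dose screen, relative to plate controls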
SENP8 block-1: blocks human SENP8 cleavage of Nedd8 substrate; AID 602440; Q96LD8; inhibition, % at 20 µM; hit rate 0.64% among 360,000; recombinant SENP8, Nedd8 substrate fluorescence; in the data active means inhibition mostly above about 40%, no sharp cut-off; inactive means mostly below about 27%
SENP8 block-2: blocks the human protease SENP8; Q96LD8; purified SENP8, Z-RLRGG-aminoluciferin cleavage, luminescence; inhibition, % at 10 µM; hit rate 1.2% among 330,000; AID 2540; in the data active means inhibition above about 50%
SENP7 block: inhibitors of human SENP7 protease. Q9BQF6. recombinant SENP7, Z-RLRGG-aminoluciferin luminescence, 40 min. inhibition, % at 5 µM. hit rate 1.5% among 330,000;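 active means inhibition above about 50% at the single test dose, limit read from the data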;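 further: plate controls were DMSO with enzyme for no effect and no enzyme buffer wells for full effect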
SENP6 block: inhibitors of human SENP6 protease; Recombinant SENP6 catalytic domain, aminoluciferin luminescence; Q9GZR1; inhibition, % at 10 µM; hit rate 1.8% among 330,000;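 active means inhibition above about 50% at the single tested dose, limit read from the data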;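 further: plate controls were DMSO wells with enzyme for no effect and DMSO wells lacking enzyme for full effect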
Target sequence (Q9GZR1 628-1112 limits assumed): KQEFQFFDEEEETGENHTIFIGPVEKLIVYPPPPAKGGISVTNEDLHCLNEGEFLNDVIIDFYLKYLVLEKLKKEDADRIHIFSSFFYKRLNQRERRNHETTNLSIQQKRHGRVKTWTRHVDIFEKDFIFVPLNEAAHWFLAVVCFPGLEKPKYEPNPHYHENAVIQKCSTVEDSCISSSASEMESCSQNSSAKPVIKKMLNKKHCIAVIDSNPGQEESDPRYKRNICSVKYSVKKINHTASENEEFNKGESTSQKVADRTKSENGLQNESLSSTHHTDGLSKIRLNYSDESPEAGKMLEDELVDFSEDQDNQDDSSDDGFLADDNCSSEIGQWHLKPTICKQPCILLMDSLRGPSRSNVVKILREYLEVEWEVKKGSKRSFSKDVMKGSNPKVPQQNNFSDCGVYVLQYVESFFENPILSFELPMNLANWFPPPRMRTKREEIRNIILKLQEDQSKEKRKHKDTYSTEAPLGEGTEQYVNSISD
PPC-1+TRAIL kill: kills PPC-1 cancer cells in the presence of TRAIL; PPC-1 cells + TRAIL, ATPLite viability luminescence; cell killing (% activity), % at 4 µM or 5 µM; hit rate 0.41% among 220,000; AID 1443;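 active means cell killing above 50% in the first pass at 4 µM, then a duplicate retest at 5 µM averaging 50% or more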;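 further: plate controls were cells with TRAIL plus DMSO for no effect and medium-only wells lacking cells for full effect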
SENP8 confirm: human SENP8 inhibition, confirmed. shares compounds with SENP7 block. Recombinant SENP8, Z-RLRGG-aminoluciferin luminescence, 60 min. inhibition, % at 12.5 µM. hit rate 40% among 6,200;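 active means mean inhibition across replicates above about 50%, limit read from the data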
SENP6 confirm: human SENP6 inhibition, confirmed | shares compounds with SENP7 block | inhibition, % at 12.5 µM | hit rate 58% among 6,200 | recombinant SENP6, Z-RLRGG-aminoluciferin luminescence
SENP7 conf: human SENP7 inhibition, confirmed; AID 488917; hit rate 69% among 6,200; shares compounds with SENP7 block; inhibition, % at 12.5 µM; recombinant SENP7, Z-RLRGG-aminoluciferin luminescence, 40 min
Casp3 select: selectivity test for SENP inhibitors: human caspase-3 inhibition | purified caspase-3, Z-DEVD-aminoluciferin luminescence, 60 min | inhibition, % at 12.5 µM | AID 488918 | shares compounds with SENP7 block | hit rate 60% among 6,200;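 active means mean inhibition above about 50%, limit read from the data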;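 further: plate controls were enzyme with DMSO for no effect and wells without caspase-3 for full effect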
Luc interf: luminescence interference (SENP counter-screen) | shares compounds with SENP7 block | Pre-incubated SENP8/Z-RLRGG-aminoluciferin, luciferase luminescence interference | inhibition, % at 12.5 µM | hit rate 39% among 6,200;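 active means mean inhibition above about 50% when retested at one dose, limit read from the data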;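 further: plate controls were DMSO wells with completed reaction for no effect and substrate without enzyme for full effect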
Active calls of the source: *.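 How the source made its calls, unless noted: active means mean inhibition above about 50% in the one-dose retest (limit read from the data); inactive means the rest.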

Screening COC(=O)CCC(=O)N1CN2CN(C(=O)CCC(=O)OC)CC([N+](=O)[O-])(C2)C1 returned C8 TRAIL sens -13, SENP8 block-1 19, SENP8 block-2 0, SENP7 block 8, SENP6 block 95*, PPC-1+TRAIL kill 27, SENP8 confirm -26, SENP6 confirm -21, SENP7 conf -11, Casp3 select -11 and Luc interf -8.
Screening O=C(Nc1ccccn1)c1cc2ccccc2cc1O returned C8 TRAIL sens 5, SENP8 block-1 3, SENP8 block-2 75*, SENP7 block 52*, SENP6 block 77*, SENP8 confirm 6, SENP6 confirm 33, SENP7 conf 50, Casp3 select 38 and Luc interf 3.
CC(=O)Nc1ccc(C(=O)COC(=O)C2CCCCC2)c(F)c1 was read as C8 TRAIL sens -4, SENP8 block-1 1, SENP8 block-2 57*, SENP7 block 58*, SENP6 block 78*, SENP8 confirm 10, SENP6 confirm 46, SENP7 conf 80*, Casp3 select 43 and Luc interf 9.
For NC(=O)CSc1nc(N)c2c3c(sc2n1)CCCCC3 the results were C8 TRAIL sens 26, SENP8 block-1 14, SENP8 block-2 0, SENP7 block 5, SENP6 block 7 and PPC-1+TRAIL kill 4.
Screening Cc1ccc(Nc2nc(=O)c3cc([N+](=O)[O-])ccc3s2)cc1 returned C8 TRAIL sens 4, SENP8 block-1 33, SENP8 block-2 0, SENP7 block -4, SENP6 block -9 and PPC-1+TRAIL kill -9.
For CCOC(OCC)c1nc(N)[nH]c(=O)c1CCCCc1ccccc1 the results were C8 TRAIL sens -9 and SENP8 block-1 13.
For C/C(=N\Nc1nccnc1Cl)c1ccc(O)c(C)c1 the results were C8 TRAIL sens 22, SENP8 block-1 -29, SENP8 block-2 31, SENP7 block 93*, SENP6 block 54*, SENP8 confirm 43, SENP6 confirm 48, SENP7 conf 75*, Casp3 select 76* and Luc interf 56*.
`O=C(CCCN1C(=O)/C(=C\c2ccccc2)SC1=S)Nc1ccc(C(=O)O)cc1` gave C8 TRAIL sens 10, SENP8 block-1 10, SENP8 block-2 66*, SENP7 block 23, SENP6 block 82*, SENP8 confirm 10, SENP6 confirm 6, SENP7 conf 12, Casp3 select 5 and Luc interf 13.
For CCOC(=O)C1(Cc2cccc(Cl)c2)CCCN(C(=O)c2ccc(COC)s2)C1 (stereo unspecified) the results were C8 TRAIL sens 7, SENP8 block-1 12, SENP8 block-2 -13, SENP7 block -9 and SENP6 block -17.
For CN(Cc1cccc(Cl)c1)C(=O)C1CCC(=O)N(C2CC2)C1 (stereo unspecified) the results were C8 TRAIL sens -5, SENP8 block-1 10, SENP8 block-2 10, SENP7 block -3 and SENP6 block -15.
For Cc1ccc(-c2nnc(SCc3ccccc3F)o2)cc1 the results were C8 TRAIL sens 21, SENP8 block-1 4, SENP8 block-2 49, SENP7 block 58*, SENP6 block 67*, PPC-1+TRAIL kill 17, SENP8 confirm 61*, SENP6 confirm 70*, SENP7 conf 87*, Casp3 select 45 and Luc interf 43.
CC(=O)CC(=O)NC1CCc2ccccc21 (stereo unspecified) was read as C8 TRAIL sens -3 and SENP8 block-1 3.
Screening O=C(Nc1ccc(F)cc1F)c1cc2ccccc2oc1=O returned C8 TRAIL sens 25, SENP8 block-1 17, SENP8 block-2 7, SENP7 block 63*, SENP6 block 28, SENP8 confirm 7, SENP6 confirm 6, SENP7 conf 46, Casp3 select 54* and Luc interf 23.
For CCOC(=O)c1cc2cc3ccccc3cc2[nH]1 the results were C8 TRAIL sens -5, SENP8 block-1 -278, SENP8 block-2 24, SENP7 block 38, SENP6 block 54*, PPC-1+TRAIL kill 11, SENP8 confirm -25, SENP6 confirm -24, SENP7 conf 13, Casp3 select 2 and Luc interf -4.
Screening O=C1C=CC(c2ccccc2)(c2ccccc2)CC1 returned C8 TRAIL sens 0 and SENP8 block-1 10.
Screening O=[N+]([O-])c1cccc(/C=N/Nc2nccnc2Cl)c1 returned C8 TRAIL sens -2, SENP8 block-1 13, SENP8 block-2 83*, SENP7 block 93*, SENP6 block 94*, PPC-1+TRAIL kill 39, SENP8 confirm 91*, SENP6 confirm 91*, SENP7 conf 100*, Casp3 select 97* and Luc interf 83*.
Cc1noc(C)c1CSCC(=O)Nc1nc2ccc(S(C)(=O)=O)cc2s1 was read as C8 TRAIL sens -9, SENP8 block-1 15, SENP8 block-2 -1, SENP7 block 1 and SENP6 block 0.
`O=C1NC(=Nc2ccccc2Cl)S/C1=C\c1ccc(C(=O)O)cc1` gave C8 TRAIL sens 3, SENP8 block-1 20, SENP8 block-2 29, SENP7 block 13 and SENP6 block 30.
`CC(C)(C)c1cc[n+](C2=C([O-])c3ccccc3C(=O)/C2=N\S(=O)(=O)c2cccs2)cc1` gave C8 TRAIL sens 54*, SENP8 block-1 106*, SENP8 block-2 51*, SENP7 block 35, SENP6 block 66*, PPC-1+TRAIL kill 14, SENP8 confirm 51*, SENP6 confirm 75*, SENP7 conf 39, Casp3 select 6 and Luc interf -3.
Screening Cc1cc(/N=C/N(C)C)on1 returned C8 TRAIL sens -15, SENP8 block-1 12, SENP8 block-2 6, SENP7 block 7, SENP6 block -2 and PPC-1+TRAIL kill 18.
Cc1ccc(C(=O)O/N=C(\N)c2ccccn2)c(C)c1 was read as C8 TRAIL sens 94*, SENP8 block-1 5, SENP8 block-2 95*, SENP7 block 102*, SENP6 block 99*, SENP8 confirm 100*, SENP6 confirm 101*, SENP7 conf 104*, Casp3 select 99* and Luc interf 99*.
